The numbers were not newly measured in PubChem BioAssay AID977611, which cites them from elsewhere.

This data set is described as follows: PubChem AID 977611. The settings on record: PDB protein-ligand complexes, literature Kd.

The whole screen tested about 3,900 compounds, of which about 3,900 (100%) were called active. The limit is not given here; nearly all actives have Kd up to about 4200 µM. The set was probably picked from earlier hits. This is one part of the list. Where a SMILES comes first, the peptide text is derived from it. Non-standard residues stand in square brackets, D forms with d. Square brackets hold non-standard residues; d marks the D form. Residues, ends and D or L forms follow the SMILES beside them. Peptide text beside a SMILES is read from it. [ ]: non-standard residue; d: D form. Orn(CH(NH2)2) = NC(N)NCCC[C@H](N)C(=O)O

The term Kd denotes the concentration at which binding is half-saturated. For the compound `C[C@H](NC(=O)[C@H](Cc1c[nH]c2ccccc12)NC(=O)[C@H](CC(N)=O)NC(=O)[C@@H](N)CC(N)=O)C(=O)N[C@@H](CC(=O)O)C(=O)N[C@@H](Cc1ccccc1)C(=O)N[C@@H](CO)C(=O)N[C@@H](CO)C(=O)N[C@H](C(=O)N[C@@H](Cc1c[nH]c2ccccc12)C(=O)N1CCC[C@H]1C(=O)O)[C@@H](C)O` (H-NNWADFSSTWP-OH), the Kd (protein: Adaptor protein complex AP-2, subunit beta-1, PDB entry 3hs9) was 0.49 µM (active).

With `NCCCC[C@H](NC(=O)[C@H](CO)NC(=O)[C@@H]1CCCN1)C(=O)N[C@@H](CCCCN)C(=O)N[C@@H](CCCNC(N)N)C(=O)N[C@@H](CCCCN)C(=O)N[C@@H](CCCNC(N)N)C(=O)N[C@@H](CO)C(=O)N[C@@H](CCCNC(N)N)C(=O)N[C@@H](Cc1c[nH]c2ccccc12)C(=O)N[C@@H](CC(N)=O)C(=O)N[C@@H](CCC(N)=O)C(=O)N[C@@H](CC(=O)O)C(=O)O` (H-PSKK[Orn(CH(NH2)2)]K[Orn(CH(NH2)2)]S[Orn(CH(NH2)2)]WNQD-OH), the Kd (protein: the C-terminal RRM (RRM3) of human U2AF65, PDB entry 1opi) was 0.05 µM (active).

Take H-PDWDFN-NH2: the Kd (protein: AP-1 COMPLEX SUBUNIT GAMMA-LIKE 2, PDB entry 3zhf) is 120 µM (active).

Take `C[C@H](NC(=O)[C@H](Cc1c[nH]c2ccccc12)NC(=O)[C@H](CC(N)=O)NC(=O)[C@H](CC(N)=O)NC(=O)[C@@H]1CCCN1)C(=O)N[C@@H](CC(=O)O)C(=O)N[C@@H](Cc1ccccc1)C(=O)N[C@@H](CO)C(=O)N[C@@H](CO)C(=O)N[C@H](C(=O)N[C@@H](Cc1c[nH]c2ccccc12)C(=O)N1CCC[C@H]1C(=O)O)[C@@H](C)O` (H-PNNWADFSSTWP-OH): the Kd (protein: Adaptor protein complex AP-2, alpha 2 subunit, PDB entry 3hs8) is 5 µM (active).

With `CCCCCCCC(=O)OC[C@H](CO[P+](O)(O)OC[C@H](N)C(=O)O)OC(=O)CCCCCCC`, the Kd (protein: Matrix protein p17, PDB entry 2lyb) was 35 µM (active).

Turning to `CCCCCCCC(=O)OC[C@H](CO[P+](O)(O)OCC[N+](C)(C)C)OC(=O)CCCCCCC`, the equilibrium dissociation constant (Kd) (protein: Matrix protein p17, PDB entry 2lya) was 65 µM (active).

As for `CC(C)C[C@H](CNC(=O)c1cccnc1)Cc1ccc2c(c1C(=O)O)OCO2`, the Kd (protein: HIV integrase, PDB entry 4cjp) is 481 µM (active).

Turning to `CC(C)C[C@H](CNC(=O)c1ccncc1)Cc1ccc2c(c1C(=O)O)OCO2`, the Kd (protein: HIV INTEGRASE, PDB entry 4cj4) was 432 µM (active).

Regarding `CC(C)C[C@H](CNC(=O)CCCN)Cc1ccc2c(c1C(=O)O)OCO2`, under “protein: HIV integrase, PDB entry 4ck3”, the Kd is 268 µM (active).

`CC(C)C[C@H](CNC(=O)Cc1c[nH]c2ccccc12)Cc1ccc2c(c1C(=O)O)OCO2`: where the note is “protein: HIV integrase, PDB entry 4cjq”, the Kd was 256 µM (active).

Take `NC(=O)CC[C@H](NC(=O)c1ccc(O[C@@H]2O[C@H](CO)[C@H](O)[C@H](O)[C@H]2O)cc1)C(=O)N[C@@H](CCCNC(N)N)C(=O)N[C@@H](CO)C(N)=O`: for the setting “protein: PA-I galactophilic lectin, PDB entry 4lkd”, the Kd is 4.5 µM (active).

`NCCCC[C@H](NC(=O)[C@H](Cc1c[nH]c2ccccc12)NC(=O)c1ccc(O[C@@H]2O[C@H](CO)[C@H](O)[C@H](O)[C@H]2O)cc1)C(=O)N[C@@H](Cc1ccc(O)cc1)C(N)=O`: the Kd (protein: PA-I galactophilic lectin, PDB entry 4lkf) was 4.3 µM (active).

As to `NC(=O)CNC(=O)[C@H](Cc1c[nH]c2ccccc12)NC(=O)c1ccc(O[C@@H]2O[C@H](CO)[C@H](O)[C@H](O)[C@H]2O)cc1`, under “protein: PA-I galactophilic lectin, PDB entry 4lke”, the Kd was 4.3 µM (active).

Take `CC[C@H](C)[C@H](NC(=O)[C@@H]1CCCN1C(=O)[C@H](CCCNC(N)N)NC(=O)[C@@H]1CCCN1C(=O)[C@@H]1CCCN1)C(=O)N[C@@H](Cc1ccc(O)cc1)C(=O)N[C@@H](CC(N)=O)C(=O)O` (H-PP[Orn(CH(NH2)2)]PIYN-OH): the Kd (protein: Chaperone protein DnaK, PDB entry 4ezq) is 6.3 µM (active).

As for `CC(C)C[C@H](NC(=O)[C@H](Cc1ccc(O)cc1)NC(=O)[C@@H]1CCCN1C(=O)[C@@H]1CCCN1)C(=O)N1CCC[C@H]1C(=O)N[C@@H](CCCNC(N)N)C(=O)N1CCC[C@H]1C(=O)N[C@@H](CCCNC(N)N)C(=O)O` (H-PPYLP[Orn(CH(NH2)2)]P[Orn(CH(NH2)2)]-OH), the Kd (protein: Chaperone protein DnaK, PDB entry 4ezo) is 0.3 µM (active).

Regarding `CC[C@H](C)[C@H](NC(=O)[C@H](CO)NC(=O)[C@H](CCCCN)NC(=O)[C@@H](NC(=O)[C@H](Cc1cnc[nH]1)NC(=O)[C@H](CCC(=O)O)NC(=O)[C@@H]1CCCN1C(=O)[C@H](CCCNC(N)N)NC(=O)[C@@H]1CCCN1C(=O)[C@H](C)NC(=O)[C@@H](NC(=O)[C@@H](NC(=O)[C@@H]1CCCN1C(=O)[C@@H]1CCCN1)C(C)C)[C@@H](C)CC)[C@@H](C)O)C(=O)N[C@@H](Cc1ccc(O)cc1)C(=O)N[C@H](C(=O)N[C@@H](CCCNC(N)N)C(=O)N[C@@H](CO)C(=O)O)[C@@H](C)O` (H-PPVIAP[Orn(CH(NH2)2)]PEHTKSIYT[Orn(CH(NH2)2)]S-OH), the Kd (protein: the SH3 Domain of ?PIX, PDB entry 2df6) is 1.05 µM (active).

Consider `CC[C@H](C)[C@H](NC(=O)[C@@H](NC(=O)[C@@H]1CCCN1C(=O)[C@H](CCCNC(N)N)NC(=O)[C@H](CCCNC(N)N)NC(=O)[C@@H]1CCCN1)C(C)C)C(=O)N[C@@H](CCSC)C(=O)N[C@@H](CCCNC(N)N)C(N)=O` (H-P[Orn(CH(NH2)2)][Orn(CH(NH2)2)]PVIM[Orn(CH(NH2)2)]-NH2), for which, under “protein: Chaperone protein DnaK, PDB entry 4ezt”, the Kd was 7.4 µM (active).

As for `CC[C@H](C)[C@H](NC(=O)[C@@H]1CCCN1C(=O)[C@H](CCC(=O)O)NC(=O)[C@H](Cc1ccc(O)cc1)NC(=O)[C@H](CC(=O)O)NC(=O)[C@@H]1CCCN1C(=O)[C@H](CC(N)=O)NC(=O)[C@@H]1CCCN1C(=O)[C@@H](NC(=O)[C@@H]1CCCN1C(=O)[C@@H]1CCCN1)C(C)C)C(=O)N[C@H](C=O)CCCNC(N)N` (H-PPVPNPDYEPI[Orn(CH(NH2)2)]-aldehyde), for the setting “protein: Epidermal growth factor receptor kinase substrate 8-like protein 1 SH3 domain, PDB entry 2rol”, the Kd was 24 µM (active).

In the case of H-ARYGVSNTSINRK-OH, the Kd (protein: Protein HTP-1 P84L, PDB entry 4tzq) was 0.3 µM (active) and the Kd (protein: Protein HTP-2, PDB entry 4tzm) is 0.2 µM (active).

Take H-ATGSARSEGY-OH: the Kd (protein: WD repeat-containing protein 5, WDR5, PDB entry 4ewr) is 0.541 µM (active).

With `O=C(CCS)N1CCC(O)(c2ccc(Cl)c(C(F)(F)F)c2)CC1`, where the note is “protein: CREB-binding protein, PDB entry 4i9o”, the Kd is 1.9 µM (active).

With `CC(C)C[C@H](NC(=O)CNC(=O)[C@H](CCCNC(N)N)NC(=O)[C@@H](N)CO)C(=O)N[C@@H](CCC(=O)O)C(=O)N[C@H](C(=O)N[C@@H](CO)C(=O)N[C@@H](Cc1cnc[nH]1)C(=O)N[C@@H](CCCNC(N)N)C(=O)N[C@@H](CC(C)C)C(=O)N[C@@H](C)C(=O)N1CCC[C@H]1C(=O)N[C@@H](Cc1c[nH]c2ccccc12)C(=O)O)C(C)C` (H-S[Orn(CH(NH2)2)]GLEVSH[Orn(CH(NH2)2)]LAPW-OH), the Kd (protein: Telomeric repeat-binding factor 2, PDB entry 4m7c) is 0.75 µM (active).

As for H-SWVYSPLHYSA-OH, the Kd (protein: Talin FERM F3 domain, PDB entry 1y19) is 0.17 µM (active).

In the case of `CC(C)C[C@H](NC(=O)[C@H](Cc1cnc[nH]1)NC(=O)[C@H](CCC(=O)O)NC(=O)[C@H](Cc1c[nH]c2ccccc12)NC(=O)[C@@H](NC(=O)[C@H](Cc1ccc(O)cc1)NC(=O)[C@@H](NC(=O)[C@H](C)NC(=O)[C@@H](N)CC(=O)O)[C@@H](C)O)[C@@H](C)O)C(=O)N[C@@H](C)C(=O)N[C@@H](Cc1c[nH]c2ccccc12)C(=O)N1CCC[C@H]1C(=O)O`, the Kd (protein: The human ?-aminobutyric acid type A (GABAA), PDB entry 3d32) is 0.354 µM (active).

For the compound `CSCC[C@H](N)C(=O)N1CCC[C@H]1C(=O)N1CCC[C@H]1C(=O)N[C@H](C(=O)N[C@@H](CC(C)C)C(=O)N1CCC[C@H]1C(=O)N[C@@H](Cc1cnc[nH]1)C(=O)N[C@@H](CCCNC(N)N)C(=O)N[C@@H](CC(=O)O)C(=O)N[C@@H](Cc1c[nH]c2ccccc12)C(=O)O)[C@@H](C)O` (H-MPPTLPH[Orn(CH(NH2)2)]DW-OH), the Kd (protein: Peroxisomal membrane protein PAS20 (SH3 domain), PDB entry 1n5z) was 44 µM (active).
